From PubChem BioAssay AID652054 (National Center for Advancing Translational Sciences (NCATS), 2013)
Screen size: about 360,000 compounds; about 9,100 (2.5%) were called active. About 4% were inconclusive and are not listed. The list comes from a sample in which actives are over-represented; it also holds similar structures and randomly drawn compounds. A number with no mark means an inactive call. No stated cut-off is given here; in the data, active means max response below about -50%; inconclusive means no clear call, values can overlap the other calls; inactive means above that.
On the % scale 0 is the no-effect control and ±100 the full control effect.

Each molecule was assayed against D(3) dopamine receptor (Homo sapiens) (UniProt P35462) (assay: qHTS of D3 Dopamine Receptor Antagonist: qHTS). Conditions: D3R cells, DiscoveRx beta-arrestin luminescence, antagonist mode; active compounds read low.
Chain of D(3) dopamine receptor (Homo sapiens) (P35462 whole entry, looked up): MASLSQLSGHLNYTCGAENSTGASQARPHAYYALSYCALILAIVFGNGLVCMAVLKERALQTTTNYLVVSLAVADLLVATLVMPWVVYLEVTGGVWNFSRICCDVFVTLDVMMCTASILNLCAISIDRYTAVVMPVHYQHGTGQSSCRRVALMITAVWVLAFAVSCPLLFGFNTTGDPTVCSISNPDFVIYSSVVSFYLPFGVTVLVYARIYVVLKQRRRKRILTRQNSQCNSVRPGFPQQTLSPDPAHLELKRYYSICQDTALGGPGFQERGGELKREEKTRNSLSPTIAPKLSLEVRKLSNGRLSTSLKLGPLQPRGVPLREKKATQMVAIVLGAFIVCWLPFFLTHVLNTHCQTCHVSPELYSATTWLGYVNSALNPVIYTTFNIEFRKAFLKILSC
In short: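 Cells plated overnight at 1500 cells/well, then exposed to library compounds with dopamine controls for 90 minutes at 37 degrees C. DiscoveRx reagent added for 30–60 minutes at room temperature; luminescence read, quantitative HTS format.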
O=C1NC(Cc2ccccc2)c2nc3ccc(Br)cc3c(=O)n2-c2cc3ccccc3cc21 (stereo not given) gave a max response, negative = inhibition of -0.847%. Work on COc1ccccc1CNC(=O)c1cc(-c2cc(F)ccc2OC)n[nH]1 yielded a max response, negative = inhibition of 18.6%. With COc1cc(NC(=O)c2cc(-c3ccc(F)cc3OC(C)C)n[nH]2)cc(OC)c1OC the max response, negative = inhibition was 6.57%. For COc1cc(F)ccc1-c1cc(C(=O)NCC2CCCCC2)[nH]n1, the max response, negative = inhibition was -75.3% (active). Molecule CC(=O)c1ccc(Nc2nc(C(N)c3ccccc3)cs2)cc1 (stereo not given) has a max response, negative = inhibition of 2.63%. For C[C@@H]1CN([C@@H](C)CO)S(=O)(=O)c2ccc(-c3ccc(C(=O)N(C)C)cc3)cc2O[C@@H]1CN(C)Cc1ccccc1C(=O)O, the max response, negative = inhibition was 16.1%. For COc1ccc(F)c(-c2nc(CN3CCC(c4ccccc4)CC3)c(C)o2)c1, the max response, negative = inhibition was -19.4%. In the case of COc1ccc(CN2CCC(c3nc4ccc(Cl)cc4[nH]3)CC2)cc1, the max response, negative = inhibition is reported as -101% (active). COc1ccc(Cn2nnc3c(=O)[nH]c(C4CCN(C(=O)c5ccccc5Cl)CC4)nc32)cc1 gave a max response, negative = inhibition of -22.4%. In the case of CCOC(=O)N1CCN(C(=O)c2ccccc2N(Cc2ccccc2)S(=O)(=O)c2ccc(OC)cc2)CC1, the max response, negative = inhibition is reported as -17.6%. In the case of CC(C)(Oc1ccc(C2CC2(Cl)Cl)cc1)C(=O)O (stereo not given), the max response, negative = inhibition is reported as -111% (active). CC(C)(C)N1C(=O)[C@H]2[C@@H](c3ccc(Br)cc3)N3C(=O)N(c4cccc(Cl)c4)C(=O)[C@@]3(C)[C@H]2C1=O showed a max response, negative = inhibition of -1.37%. With Cc1ccn2cc(C(=O)NC3CCN(Cc4ccccc4)CC3)nc2c1 the max response, negative = inhibition was -65.2% (active). COc1ccc(C2=Nc3ccccc3NC(=O)C2N(C(=O)c2cc3ccccc3[nH]2)c2ccccc2)cc1 (stereo not given) gave a max response, negative = inhibition of -13.2%. In the case of CCc1nc2ccc(C(=O)N(C)Cc3ccco3)cn2c1N(C)C(=O)Cc1ccccc1, the max response, negative = inhibition is reported as 3.24%. With Cc1cc(C)c(NC(=O)CN2CCCCCC2)c(C)c1 the max response, negative = inhibition was 1.9%. Work on CCC1(c2ccccc2)NC(=O)N(CC(=O)c2ccc3c(c2)OCO3)C1=O (stereo not given) yielded a max response, negative = inhibition of 4.79%. CCCC(NS(=O)(=O)c1ccc(OC)cc1)C(=O)O (stereo not given) gave a max response, negative = inhibition of -4.83%. With O=C(C[n+]1ccc2c(c1)nnn2-c1ccccc1)c1ccc(Cl)cc1 the max response, negative = inhibition was -54.4% (active). Work on Cc1sc2nc(-c3ccccc3F)oc(=O)c2c1C yielded a max response, negative = inhibition of 0%. Work on Cc1cccn2c(=O)c3cc(C(=O)NC4CCCCC4)sc3nc12 yielded a max response, negative = inhibition of -12.3%. CCc1nnc(NC(=O)c2ccco2)s1 gave a max response, negative = inhibition of -7.74%. For Cc1ccc(NC(=O)N2CCSc3ccccc32)cc1, the max response, negative = inhibition was -50.5% (active). COc1ccc(-n2nnc3c(=O)n(CC(=O)OCc4ccccc4)cnc32)cc1 gave a max response, negative = inhibition of 7.78%. O=C(Cc1ccc([N+](=O)[O-])cc1)NCCS(=O)(=O)N1CCN(c2ccccc2)CC1 gave a max response, negative = inhibition of 3.87%. With CC[C@@]12C(=O)N(c3ccccc3)C(=O)N1[C@H](c1ccc(Br)cc1)[C@@H]1C(=O)N(C(C)(C)C)C(=O)[C@@H]12 the max response, negative = inhibition was -54% (active). O=C(O)C1=C(C(=O)O)C2CCC1C2 showed a max response, negative = inhibition of -3.55%. For CCNC(=O)C1(C)CCN(Cc2ccc(C(=O)OCC)o2)C1 (stereo not given), the max response, negative = inhibition was -10.7%. For CCN(CC)c1ncnc2c1ncn2[C@H]1CN(Cc2cccs2)C[C@@H](CO)O1, the max response, negative = inhibition was -18.3%. For CCNC(=O)C1(C)CCCN1C(=O)c1ccc(N(C)C)cc1 (stereo not given), the max response, negative = inhibition was 6.44%. CCC1NC(=O)c2cccnc2-n2c1nc1ccc(C)cc1c2=O (stereo not given) was tested, and the max response, negative = inhibition was 16.9%. N#CCCn1cnc2ccccc21 showed a max response, negative = inhibition of -1.87%. O=C(Nc1ccc(Cl)c(C(F)(F)F)c1)C1Cc2c(-c3ccccc3Oc3ccccc3)ccnc2O1 (stereo not given) was tested, and the max response, negative = inhibition was 0%. With COc1cc2c(cc1OC)C(C(C)C)=NC(C)(C)C2 the max response, negative = inhibition was -19.9%. Cc1ccc(CN2CCN(Cc3cn(C)nc3-c3ccccc3)CC2CCO)o1 (stereo not given) gave a max response, negative = inhibition of 3.14%. CCOC(=O)c1c(NC(=O)COC(=O)c2ccc(S(=O)(=O)C(F)F)cc2)sc(C(=O)N(C)C)c1C was tested, and the max response, negative = inhibition was 13%. For C[C@@H](NC(=O)OC(C)(C)C)c1nnc(S(=O)(=O)Cc2ccccc2)o1, the max response, negative = inhibition was -110% (active). With O=C(NCc1ccccc1)C1c2ccccc2OCC(=O)N1CCCN1CCOCC1 (stereo not given) the max response, negative = inhibition was 0.216%. For O=C(CSc1ccc(-c2ccccc2)nn1)NCC1CCCO1 (stereo not given), the max response, negative = inhibition was -1.73%. Molecule COC(=O)c1cc(OC)ccc1-c1ccc(OC)cc1 has a max response, negative = inhibition of -8.91%. Cc1ccc(-c2nnc(CN3CCN(C)CC3)o2)cc1 gave a max response, negative = inhibition of 0%. Cc1ccc(S(=O)(=O)NC(=O)N2CCCC(C)(C)C2)cc1 gave a max response, negative = inhibition of 2.79%. Work on CC(=O)c1cc2c(cc1NC(=O)Cn1nc(-c3ccc(F)cc3)ccc1=O)OCO2 yielded a max response, negative = inhibition of -11.4%. O=C(NC1=CC(=O)c2ccccc2C1=O)c1ccccc1 was tested, and the max response, negative = inhibition was -88.8% (active). With CN(O)C(=S)c1ccccc1 the max response, negative = inhibition was -113% (active).
